JMJD2A Tudor – blocks the human JMJD2A Tudor domain | O75164 | AlphaScreen JMJD2A-Tudor / H3K4me3 peptide binding | Potency, µM (top dose mostly 114 µM), for inactives: at the highest dose activity change, negative = inhibition, hits mostly inhibitors | hit rate 4.4% among 390,000; note: % is set by controls: 0 for no effect and ±100 for the full control effect; nearly all actives have a fitted effect of over 50% in size
BAZ2B block – BAZ2B (human) inhibition | AlphaScreen BAZ2B-H3K14Ac peptide displacement | Potency, µM (doses to about 114 µM), without a hit: top-dose activity change, negative = inhibition, most hits filed as inhibitors | hit rate 4.4% among 360,000; note: % is set by controls: 0 for no effect and ±100 for the full control effect; nearly all actives have a fitted effect of over 60% in size
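Multi-concentration screen (max 110 uM) measuring displacement of acetylated histone H3 peptide from BAZ2B by AlphaScreen, using 50 nM protein, 50 nM peptide and 10 ug/mL streptavidin donor plus Ni-chelate acceptor beads.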
HP1b chromo inh – blocks HP1-beta chromodomain binding to methylated histone tails | hit rate 0.56% among 390,000 | AlphaScreen HP1-beta / biotin-H3K9me3 peptide binding | P83916 | Potency, µM (series often up to 114 µM), for the others: at the highest dose activity change, negative = inhibition, hits mostly inhibitors; note: nearly all actives have a fitted effect of over 70% in size
Target sequence (P83916 whole entry, looked up): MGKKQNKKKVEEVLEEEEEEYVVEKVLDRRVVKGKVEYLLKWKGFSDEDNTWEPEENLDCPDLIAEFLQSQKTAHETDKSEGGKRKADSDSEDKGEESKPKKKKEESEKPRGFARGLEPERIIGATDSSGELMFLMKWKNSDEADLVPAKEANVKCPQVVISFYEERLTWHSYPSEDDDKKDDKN
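AlphaScreen: HP1-beta (50 nM) preformed 30 min with biotin-H3(1-18)K9me3 peptide (50 nM) in PBS pH 7.4, 0.01% Tween-20. Compound added for 30 min at RT, then streptavidin donor/nickel chelate acceptor beads (10 ug/mL) for 30 min.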
Sfp inh – Sfp phosphopantetheinyl transferase inhibition; Potency, µM, for inactives: largest response in the series, negative = inhibition, actives largely listed as inhibitors; Q9F4F7; Biochemical Sfp PPTase activity, qHTS; hit rate 3.5% among 310,000;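 note: the enzyme is Sfp with the accession as filed and its product quenches rhodamine fluorescence; 0% = enzyme reaction without inhibitor and -100% = no enzyme wells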
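After 15 min at room temperature with compound, 15 nM Sfp received 5 uM rhodamine-CoA plus 12.5 uM BHQ-2-ybbR (50 mM Hepes pH 7.6, 10 mM MgCl2). Rate came from the fluorescence difference over 30 min, ex 525/em 598 nm.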
G9a inh – blocks human histone lysine methyltransferase G9a; Q96KQ7; G9a H3K9 monomethylation, AlphaScreen, 2 h; Potency, µM (titrated, usually from 102 µM), inactives show at the highest dose activity, negative = inhibition, usual class: inhibitors; hit rate 8.8% among 350,000; note: % is set by controls: 0 for no effect and ±100 for the full control effect; nearly all actives have a fitted effect of over 75% in size
Target sequence (Q96KQ7 913-1193 limits assumed): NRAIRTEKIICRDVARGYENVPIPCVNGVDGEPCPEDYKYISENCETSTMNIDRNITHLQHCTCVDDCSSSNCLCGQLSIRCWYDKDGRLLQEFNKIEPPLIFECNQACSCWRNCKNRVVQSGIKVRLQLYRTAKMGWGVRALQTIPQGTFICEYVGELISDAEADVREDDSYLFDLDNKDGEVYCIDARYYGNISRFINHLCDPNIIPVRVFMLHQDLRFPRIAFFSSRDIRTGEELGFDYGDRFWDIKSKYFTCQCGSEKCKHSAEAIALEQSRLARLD
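Chemiluminescent proximity detection of H3K9 monomethylation, read after 10 min bead incubation in the dark. Reaction: 20 nM G9a, 500 nM biotin-H3K9 peptide, 20 uM SAM cofactor, 2 h, room temperature, following 15 min enzyme-compound preincubation.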
TDP1 inh – inhibitors of human tyrosyl-DNA phosphodiesterase TDP1 | Q9NUW8 | recombinant TDP1, AlphaScreen DNA substrate cleavage | Potency, µM (doses to about 130 µM), inactives show top-dose activity change, negative = inhibition, most hits filed as inhibitors | hit rate 0.28% among 350,000 | AID 485290; note: % is set by controls: 0 for no effect and ±100 for the full control effect; nearly all actives have a fitted effect of over 40% in size
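Enzyme-compound mixtures sat 15 min at room temperature, followed by a 5 min reaction with 15 nM final substrate and 10 min with AlphaScreen beads. Recombinant human Tdp1 was used at 1 nM final.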
* = called active by the depositor; ? = inconclusive; . = not tested or not shown; [ ] = remark or other dose. This is a sample that favours compounds with a hit; in the whole collection about 12% have one here. Calls come from the whole dose curve; as a rule, active = well fitted curve in the direction sought with a large enough effect; inconclusive = small, poorly fitted or top-dose-only effect, or another doubt; inactive = no such curve, though single readings can be large; an effect the other way counts as inactive or inconclusive. Potency is the fitted concentration of half-maximal effect.

SMILES	JMJD2A Tudor	BAZ2B block	HP1b chromo inh	Sfp inh	G9a inh	TDP1 inh
COc1ccc(C(=O)NCCn2cc(SCC(=O)Nc3cccc(C)c3)c3ccccc32)cc1	-16%	50µM*	33%	.	-31%[59 µM]	7%
S=c1[nH]nc(-c2ccccc2)n1/N=C/c1ccc(Cl)cc1	?	-30%	11%	2%	2.5µM*	.
Cc1onc(-c2ccccc2)c1C(=O)NC(=S)NNC(=O)c1ccccc1O	79µM*	35µM*	-6%	14%	-4%[59 µM]	11%
CCC(=O)Nc1nnc2n1CCS2	20µM*	-13%	-6%[57 µM]	.	25µM*	-3%
O=C1CCCCC/C1=N/Nc1ccc(OCc2ccccc2)cc1	?	?	14%	-9%	32µM*	7%
COc1ccc(N2CC(NC(=O)/C=C\c3ccccc3)CC2=O)cc1OC (centres undefined)	0%	0%	27%	.	10%[59 µM]	3%
COC(=O)c1ccc(N2CCc3ccccc32)c([N+](=O)[O-])c1	14µM*	7.9µM*	?	-10%	16µM*	.
Cc1ccc(C)c(N2CCN(S(=O)(=O)c3c(C(=O)N4CCCCC4)c(C)n(C)c3C)CC2)c1	?	?	10%	19%	79µM*	8%
NC(=O)C1CCN(C(=O)CCSCc2ccccc2)CC1	-12%	-36%	29%	4%	12%	6%
CCOc1ccc(NC(=O)CSc2cn[nH]n2)cc1	-4%	9%	39%	.	-14%	?
COc1cccc(CN2CCN(CCc3ccccc3)C(CCO)C2)c1OC (centres undefined)	-2%	3%	31%	4%	-3%[0.501 µM]	4%
COCCN1CCn2c(nc3cc(NC(C)=O)ccc32)C1	-18%	-15%	40%	9%	35µM*	.
COC(=O)c1ccc(C(/C=C/[C@@H](C)C(=O)NCc2cc(C)n(C)n2)NC(=O)OCc2ccccc2)cc1 (some centres undefined)	.	.	.	13%	.	9%
CCOC(=O)c1c(NC(=O)COc2ccc(Cl)cc2C)sc2c1CCCCC2	-20%	-6%	?	.	6.3µM*	-7%[12.3 µM]
COc1ccc(C2=NS(=O)(=O)N(C)C(C(=O)Nc3ccc(OC(F)(F)F)cc3)=C2)cc1	-33%	-34%	5%	.	14µM*	11%
COc1ccc2[nH]c(C(=O)N3CCC(CO)(Cc4cccc(C(F)(F)F)c4)CC3)c(C)c2c1	-29%	-38%	11%	16%	79µM*	.
N#Cc1ccc(C(=O)OCC(=O)Nc2ccc(N3CCOCC3)cc2)cc1	-7%	.	25%	-2%	10µM*	5%
COc1cc([N+](=O)[O-])ccc1N=Nc1c(N)[nH]n(-c2ccccc2)c1=O	-23%[11.4 µM]	?	-26%	12%	50µM*	5%
CCOC(=O)N1CCN(C(=O)c2ccc(OC)c(S(=O)(=O)N3CCOCC3)c2)CC1	0%	1%	36%	26%	27%	5%
COC(=O)c1ccc(C(=O)OC)c(NC(=O)C2CC2)c1	-11%	4%	25%	10%	3%[59 µM]	8%
COc1ccc(CNC(=O)c2ccc3ccccc3n2)cc1OC	-5%	1%	29%	2%	27%	-16%[0.0935 µM]
CCC(=O)Nc1ccc(C(=O)NNC(=O)c2cccs2)cc1	-13%	0%	19%	4%	0.2µM*	2%
NC(=S)NNC(=O)[C@@H]1CCCC[C@@H]1C(=O)O	?	-6%	-21%	?	45µM*	-1%
Nc1ccc(S(=O)(=O)Nc2nccs2)cc1	-13%	.	46%	-9%	22%[21.5 µM]	10%
Cc1cccc2sc(NNC(=O)c3ccc4c(c3)OCCO4)nc12	?	?	6%	40µM*	10µM*	9%
SMILES	JMJD2A Tudor	BAZ2B block	HP1b chromo inh	Sfp inh	G9a inh	TDP1 inh
COc1ccc(OC)c(NC(=O)c2cccn2-c2nnc(N3CCCCC3)s2)c1	-34%	-33%	-8%	.	-31%[59 µM]	3%
O=C(CSc1cccc[n+]1[O-])Nc1ccc2c(c1)OCO2	-6%	-12%	48%	-3%	50µM*	2%
COc1ccc(Cn2c(SCc3ccc(C)cc3)nc3cc(OC)c(OC)cc3c2=N)cc1Cl	?	?	-21%	4µM*	40µM*	9%
Cc1ccc(-c2ccccc2)n1-c1ccc(C(=O)O)cc1	?	?	1%	71µM*	10µM*	-3%
COc1ccc(NC(=O)C(C)NS(=O)(=O)c2ccccc2)cc1Cl (centres undefined)	-11%	11%	29%	18%	-3%[12.7 µM]	0%
c1ccc2c(c1)CCN2CCN1CCc2ccccc21	-29%	?	9%	-5%	3.5µM*	4%
CCOCCCn1c(=S)[nH]c2cc(C(=O)NCC(OC)OC)ccc2c1=O	-18%	?	48%	-16%	25µM*	3%
CCOc1ccc(/C=C2\SC(=S)N(NS(=O)(=O)c3ccc(C)cc3)C2=O)cc1OC	?	?	-10%	-22%	?	.
Cc1ccc(-n2c(Cc3ccccc3)n[nH]c2=S)cc1	7.1µM*	-23%	-5%	-16%	2.2µM*	4%
O=[N+]([O-])c1ccc(-c2csc(Nc3ccccc3)[n+]2Cc2ccccc2)cc1	18µM*	40µM*	16µM*	-10%	?	5%
O=C(NCCCNc1ccnc2cc(Cl)ccc12)c1ccccc1F	-21%	5%	42%	8%	-15%	.
O=C(NC(=S)N(CC1CCC1)CC1CCCO1)c1cccc([N+](=O)[O-])c1 (centres undefined)	-35%	?	-4%	-2%	50µM*	9%
CC(=O)C(Sc1ccc2nnc(-c3ccc(F)cc3)n2n1)C(C)=O	?	?	44%	10%	18µM*	1%
Cc1ccc(-c2nc3ncccn3c2Nc2ccc3c(c2)OCCO3)o1	?	?	-19%	45µM*	?	10%
COc1ccc(C2Nc3ccccc3C(=O)N2Cc2ccccc2)cc1COc1ccc(F)cc1 (centres undefined)	-11%	.	.	.	.	1%
O=C(NCCC(=O)N1CCN(S(=O)(=O)c2ccccc2F)CC1)Nc1ccccc1	-9%	7%	4%	.	?	0%
CCCN1CCC(NC(=O)Nc2ccc(OC)c(OC)c2)CC1	-25%	-11%	6%	13%	-18%[12.7 µM]	-2%
CCOC(=O)C1=C(C)N(C[C@@H]2CC[C@@H](Cc3ccc(-c4ccccc4)cc3)O2)C(=O)NC1c1ccc(SCc2ccco2)c([N+](=O)[O-])c1 (some centres undefined)	40µM*	.	-8%	.	.	0%[56.1 µM]
CN(C)S(=O)(=O)c1cccc(NC(=O)c2cccc(S(=O)(=O)N3CCCCCC3)c2)c1	-21%	1%	18%	.	-48%	0%
Oc1ccc(Br)cc1C1C=C(c2ccc3c(c2)OCO3)NC(c2ccc(F)c(Br)c2)N1 (centres undefined)	?	.	23%	.	.	1%
COCCCN1C(=O)C(=O)/C(=C(/O)c2ccc(S(=O)(=O)N3CCCCC3)cc2)C1c1ccc(F)cc1 (centres undefined)	-30%	?	3%	-7%	6%[0.0925 µM]	4%

Source: PubChem
